Experimental data published in PubChem BioAssay AID853 (Columbia University Molecular Screening Center, 2007).
Among all 47,000 compounds or so, about 200 (0.43%) were called active. About 1% were inconclusive and are not listed.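 The calls were made as follows: active = inhibition of aggregate fluorescence above about 70%, also judged a hit by eye on the cell image (limit read from the data, passing the limit was not always enough); inconclusive = no rule stated for this call; inactive = not judged a hit on image review.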 Only a selection was taken, and actives are over-represented in it overall.

Assay: removal of polyQ htt aggregates in HeLa – imaging, HeLa Exon1htt(103Q)mCFP, confocal imaging, primary screen (AID 853);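 also: cells exposed to compound for three days before fixation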
Details: aggregate imaging, at 1.5 µM; fraction fluorescence in grains: measured here: aggregate grain fluorescence fraction, stronger effect = lower value; inhibition: stronger effect = higher value

| Compound | fraction fluorescence in grains | inhibition |
| --- | --- | --- |
| COc1ccc(CCn2c(O)c(C=NC3CC3)c(=O)[nH]c2=O)cc1OC | 56 | -52.1% (inactive) |
| CC(C)c1ccc(OCC(=O)N2CCN(C)CC2)c(Br)c1 | 48.9 | -31% (inactive) |
| CCN1CCN(C(=O)Cc2coc3cc(C)cc(C)c23)CC1 | 24 | -20.7% (inactive) |
| c1cc2c(cc1CCNC1CCCCCC1)OCO2 | 16.3 | 11.1% (inactive) |
| N#Cc1ccc(Cn2cc(C(=O)c3ccco3)c3ccccc32)cc1 | 6.7 | 83.1% (active) |
